Each structure is given as a SMILES string. Hit rate of the full screen: of about 2,100 compounds, about 210 (10%) were called active. Another 53% or so got no clear call; they are omitted. Calls follow the shape of the dose curve; as a rule, active = well fitted inhibition curve with a large enough effect; inconclusive = small, poorly fitted or top-dose-only effect, or effect the other way; inactive = no such curve, though single readings can be large or run the other way. The list shows a part of the results.

Here are results for 27 molecules from PubChem BioAssay AID504465 (National Center for Advancing Translational Sciences (NCATS), 2011).
Potency is read from the fitted curve at half-maximal effect.

A short description of this experiment: IN Cell qHTS Assay for Inhibitors of the mTORC1 Signaling Pathway in MEF (Tsc2-/-, p53-/-) Cells: Sytravon. Also: nearly all actives have a fitted effect of over 60% in size. The note with it: phospho-rpS6 immunofluorescence, 24 h; series mostly up to 38.3 µM; activity, negative = inhibition: at the top concentration. The procedure, abridged:
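Tsc2-/-, p53-/- MEFs (empty-vector) treated with compound 24 h at 37 degree Celsius, then fixed and stained for phospho-rpS6 Ser235/236 (Alexa-488) plus Hoechst. Reported as % positive cells, thresholds set against 7.5 nM rapamycin and DMSO wells.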
A general note: qHTS replaces the single test concentration by a dilution series.
Regarding `CC(=O)Nc1c(C(=O)Nc2ccccc2F)oc2ccccc12`, the “activity, negative = inhibition” value is -23.3% (inactive).
On the same count and under the same terms, the result for `CCOc1ccc(-c2nonc2NC(=O)c2oc3ccc(CC)cc3c2C)cc1` reads 0.616% (inactive); that for `Cc1cccc(Cn2c(CNC(=O)c3ccccc3)nc3ccccc32)c1`, -18.5% (inactive).
Take `CCCOc1ccc(Oc2nc(NCC(C)C)nc(N(C)C)n2)nn1`: the “activity, negative = inhibition” value was -11.8% (inactive).
On to `CSc1ccc(CCNC(=O)C(C)n2nc(C)c3sc4ccccc4c3c2=O)cc1` (configuration not stated), for which the Potency is 1.17 µM (active).
Turning to `Cc1oc2ccc(O)c(CN3CCC(C)CC3)c2c1C(=O)Nc1ccccc1`, the Potency was 5.21 µM (active).
Same read-out and setting: under `Cc1cc(C)c2c(CC(=O)N(Cc3ccc(N(C)C)cc3)Cc3ccco3)coc2c1` stands 6.56 µM (active).
In the case of `CC1=C(c2ccc(C)c(C)c2)S(=O)(=O)N(Cc2ccc(C(=O)Nc3cc(F)ccc3F)cc2)C1=O`, the “activity, negative = inhibition” value is -0.206% (inactive).
Still for that read-out and setting: the result for `CCC(C(=O)N1CCN(c2cc(Cl)ccc2C)CC1)n1nc(C)c2sc3ccccc3c2c1=O` (configuration not stated) reads -11.9% (inactive).
As for `CC1CCCN(CCCNC(=O)c2cc(Sc3ccc(F)cc3)nc3ccccc23)C1` (configuration not stated), the “activity, negative = inhibition” value is 6.25% (inactive).
Still for that read-out and setting: under `CC(C)CCN(C(=O)Nc1ccc(Cl)c(Cl)c1)C1CCN(C(C)C)CC1` stands 6.25% (inactive); under `Cc1ccc2c(CNCCc3ccc(Cl)cc3)c(C(=O)O)n(Cc3ccc(F)cc3)c2c1`, -16.1% (inactive).
Still for that read-out and setting: under `Cc1noc(/C=C/N(C)C)c1S(=O)(=O)N1CCCC(C(=O)Nc2ccc(F)cc2F)C1` (configuration not stated) stands 10.5% (inactive).
Same read-out and setting: the result for `CCOc1ccc(Nc2nc(N)c(C(=O)c3ccccc3Cl)s2)cc1` reads 1.3% (inactive); that for `CCC1=Nc2cc(C(=O)NCc3ccccc3Cl)ccc2Sc2ccc(C)cc21`, 0% (inactive).
For the molecule `COC(=O)C1=C(C)N(C(C)C)C(=O)C1(NC(=O)c1ccc(C(C)(C)C)cc1)C(F)(F)F` (configuration not stated), the Potency is 20.7 µM (active).
As for `Cc1ccc(CCNC(=O)c2c3c(nc4ccccc24)C(=O)N(C2CCCCC2)C3)cc1`, the “activity, negative = inhibition” value is -5.87% (inactive).
Consider `Cc1cc(C)cc(NC(=O)C2CCCN2S(=O)(=O)c2ccc3nc(-c4ccccc4)[nH]c3c2)c1` (configuration not stated), for which the “activity, negative = inhibition” value is -4.65% (inactive).
On the same count and under the same terms, under `CCOC(=O)c1c(NC(=O)c2ccc(S(=O)(=O)N3CCC(C)CC3)cc2)sc2c1CCN(CC)C2` stands 6.25% (inactive).
The same measure, in the same setting: under `CC(=O)c1cccc(NC(c2ccc(F)cc2)c2nnc(-c3ccccc3)o2)c1` (configuration not stated) stands 0% (inactive).
As for `CN(C)S(=O)(=O)c1ccc(C(=O)Nc2ccc(-n3nncc3-c3ccccc3)cc2)cc1`, the “activity, negative = inhibition” value is 6.25% (inactive).
Same read-out and setting: under `CCc1cnc2c(c1SCC(=O)NCc1ccccc1)c(=O)n(C)c(=O)n2C` stands 0.735% (inactive); under `CCN1C(C(=O)c2ccccc2)=C(OC(=O)COc2ccc(OC)cc2)c2ccccc2S1(=O)=O`, -0.826% (inactive).
Regarding `Cc1nnc(N2CCCC(C(=O)Nc3cc(F)ccc3F)C2)c2nn(-c3ccccc3)c(C)c12` (configuration not stated), the “activity, negative = inhibition” value is -20.1% (inactive).
Same read-out and setting: under `COc1ccc(N2CCN(C(CNC(=O)C(=O)NCc3ccc(F)cc3)c3cccnc3)CC2)cc1` (configuration not stated) stands -3.11% (inactive); under `CCCCOc1cccc(C2c3c(-c4cc(C)ccc4O)n[nH]c3C(=O)N2CCOC)c1` (configuration not stated), -12.8% (inactive); under `Cc1ccc(NC(=O)/C=C\C(=O)N(c2ccc(C(C)C)cc2)C(C(=O)NCc2ccco2)c2ccc(F)cc2)cc1` (configuration not stated), 6.25% (inactive).
